According to the supplement of paper PMC11732987, “Enantioselective OTUD7B fragment discovery through chemoproteomics screening and high-throughput optimisation” (Communications Chemistry, 2025):

How the values were obtained:
Test in all cases: log2 ratio of Biotin-Ahx-Ub-VS probe labelling (fragment/DMSO); higher = less target engagement (more negative = stronger competition), active = hit call of the paper (q ≤ 0.05, log2 ratio ≤ -1)
Details in all cases: compound concentration: 200 uM; treatment time: 3 h
USP19 = biological target: T1, USP19 (UniProt O94966)
T1 sequence (whole entry): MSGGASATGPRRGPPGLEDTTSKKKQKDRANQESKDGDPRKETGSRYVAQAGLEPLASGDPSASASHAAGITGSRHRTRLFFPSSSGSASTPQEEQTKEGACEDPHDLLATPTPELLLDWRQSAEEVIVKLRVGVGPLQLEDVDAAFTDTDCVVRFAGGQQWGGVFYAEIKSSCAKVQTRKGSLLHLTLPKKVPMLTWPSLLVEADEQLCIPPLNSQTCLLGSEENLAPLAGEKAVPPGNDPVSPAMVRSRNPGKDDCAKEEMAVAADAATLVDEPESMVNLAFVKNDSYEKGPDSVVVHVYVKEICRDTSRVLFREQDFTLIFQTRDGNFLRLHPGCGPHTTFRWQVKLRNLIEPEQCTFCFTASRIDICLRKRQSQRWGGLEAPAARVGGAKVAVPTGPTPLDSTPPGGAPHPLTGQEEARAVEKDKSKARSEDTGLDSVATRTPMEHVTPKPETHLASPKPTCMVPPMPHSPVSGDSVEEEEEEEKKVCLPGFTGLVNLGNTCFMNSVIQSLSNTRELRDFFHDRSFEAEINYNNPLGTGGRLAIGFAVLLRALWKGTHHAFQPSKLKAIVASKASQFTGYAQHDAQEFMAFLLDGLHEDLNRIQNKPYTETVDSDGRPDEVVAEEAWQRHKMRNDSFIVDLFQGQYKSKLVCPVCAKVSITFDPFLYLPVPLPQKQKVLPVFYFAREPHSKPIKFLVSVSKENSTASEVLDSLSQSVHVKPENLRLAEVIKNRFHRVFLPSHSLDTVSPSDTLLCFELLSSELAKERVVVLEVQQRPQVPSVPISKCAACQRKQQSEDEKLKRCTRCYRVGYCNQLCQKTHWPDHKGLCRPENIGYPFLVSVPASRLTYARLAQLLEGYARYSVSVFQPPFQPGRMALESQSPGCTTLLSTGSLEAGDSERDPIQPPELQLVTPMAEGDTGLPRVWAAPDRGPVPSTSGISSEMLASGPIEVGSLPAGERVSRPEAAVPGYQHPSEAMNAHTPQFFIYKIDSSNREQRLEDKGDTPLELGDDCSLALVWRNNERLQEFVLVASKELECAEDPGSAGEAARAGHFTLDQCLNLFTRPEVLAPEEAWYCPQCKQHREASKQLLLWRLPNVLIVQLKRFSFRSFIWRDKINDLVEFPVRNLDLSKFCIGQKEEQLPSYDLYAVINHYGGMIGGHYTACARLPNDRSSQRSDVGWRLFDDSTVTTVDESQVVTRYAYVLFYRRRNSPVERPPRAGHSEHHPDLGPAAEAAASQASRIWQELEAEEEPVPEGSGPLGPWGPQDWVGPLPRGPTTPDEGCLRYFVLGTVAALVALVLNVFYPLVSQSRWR
Procedure, shortened: (§1)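 The table lists average log2 ratios of fragment over vehicle, from an unpaired t-test on global-median-normalised Spectronaut label-free quantities. Proteins with ≥2 unique peptides were used. Samples were HEK293T lysate (495 µg) treated in triplicate with fragment at 200 µM or vehicle for 3 h, then with Biotin-Ahx-Ub-VS (0.5 µM final) for 1 h, with labelled DUBs NeutrAvidin-enriched and run by diaPASEF LC-MS/MS.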

USP22 = biological target: T2, USP22 (UniProt Q9UPT9)
T2 sequence (whole entry): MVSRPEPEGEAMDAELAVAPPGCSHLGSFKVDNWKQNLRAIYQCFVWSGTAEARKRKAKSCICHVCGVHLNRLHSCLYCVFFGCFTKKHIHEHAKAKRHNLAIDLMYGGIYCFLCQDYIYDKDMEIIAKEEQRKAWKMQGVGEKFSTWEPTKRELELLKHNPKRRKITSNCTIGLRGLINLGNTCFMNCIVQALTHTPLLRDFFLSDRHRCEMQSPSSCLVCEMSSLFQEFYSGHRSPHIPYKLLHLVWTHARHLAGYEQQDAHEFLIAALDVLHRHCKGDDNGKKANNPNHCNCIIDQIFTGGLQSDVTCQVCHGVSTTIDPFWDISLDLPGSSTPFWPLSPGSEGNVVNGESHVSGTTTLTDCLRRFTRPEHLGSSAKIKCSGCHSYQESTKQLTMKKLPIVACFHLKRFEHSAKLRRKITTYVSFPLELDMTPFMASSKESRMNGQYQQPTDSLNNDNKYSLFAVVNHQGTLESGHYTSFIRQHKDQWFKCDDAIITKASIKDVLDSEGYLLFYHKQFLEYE
Procedure, shortened: as §1

USP24 = USP24 (UniProt Q9UPU5)
Procedure, shortened: as §1

USP25 = biological target: T3, USP25 (UniProt Q9UHP3)
T3 sequence (whole entry): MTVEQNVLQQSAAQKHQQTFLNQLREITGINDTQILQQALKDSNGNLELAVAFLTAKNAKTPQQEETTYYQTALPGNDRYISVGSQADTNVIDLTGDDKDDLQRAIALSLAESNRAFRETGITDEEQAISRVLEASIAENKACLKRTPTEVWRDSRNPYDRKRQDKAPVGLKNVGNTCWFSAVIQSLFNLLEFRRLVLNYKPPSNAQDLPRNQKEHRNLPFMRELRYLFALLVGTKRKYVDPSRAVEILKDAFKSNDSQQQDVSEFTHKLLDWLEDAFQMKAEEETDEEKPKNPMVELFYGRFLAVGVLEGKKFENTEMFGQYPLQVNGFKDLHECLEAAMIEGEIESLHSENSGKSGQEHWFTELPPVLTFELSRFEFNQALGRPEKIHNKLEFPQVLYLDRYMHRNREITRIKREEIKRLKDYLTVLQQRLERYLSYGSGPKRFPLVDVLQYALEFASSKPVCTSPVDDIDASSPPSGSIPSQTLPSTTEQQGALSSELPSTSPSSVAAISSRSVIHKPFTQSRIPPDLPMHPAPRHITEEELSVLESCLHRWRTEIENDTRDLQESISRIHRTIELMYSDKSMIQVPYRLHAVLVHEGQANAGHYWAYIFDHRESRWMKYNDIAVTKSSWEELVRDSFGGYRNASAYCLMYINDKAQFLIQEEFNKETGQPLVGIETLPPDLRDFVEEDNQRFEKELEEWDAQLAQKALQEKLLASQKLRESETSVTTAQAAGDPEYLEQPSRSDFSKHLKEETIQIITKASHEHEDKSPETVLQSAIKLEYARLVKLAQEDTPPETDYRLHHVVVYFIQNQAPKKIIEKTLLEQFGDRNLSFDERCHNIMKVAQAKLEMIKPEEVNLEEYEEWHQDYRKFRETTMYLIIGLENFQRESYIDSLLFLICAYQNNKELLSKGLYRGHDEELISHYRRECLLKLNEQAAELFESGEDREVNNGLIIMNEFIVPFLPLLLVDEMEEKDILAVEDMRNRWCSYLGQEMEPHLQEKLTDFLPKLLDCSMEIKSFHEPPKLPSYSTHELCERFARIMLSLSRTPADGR
Procedure, shortened: as §1

USP28 = biological target: T4, USP28 (UniProt Q96RU2)
T4 sequence (whole entry): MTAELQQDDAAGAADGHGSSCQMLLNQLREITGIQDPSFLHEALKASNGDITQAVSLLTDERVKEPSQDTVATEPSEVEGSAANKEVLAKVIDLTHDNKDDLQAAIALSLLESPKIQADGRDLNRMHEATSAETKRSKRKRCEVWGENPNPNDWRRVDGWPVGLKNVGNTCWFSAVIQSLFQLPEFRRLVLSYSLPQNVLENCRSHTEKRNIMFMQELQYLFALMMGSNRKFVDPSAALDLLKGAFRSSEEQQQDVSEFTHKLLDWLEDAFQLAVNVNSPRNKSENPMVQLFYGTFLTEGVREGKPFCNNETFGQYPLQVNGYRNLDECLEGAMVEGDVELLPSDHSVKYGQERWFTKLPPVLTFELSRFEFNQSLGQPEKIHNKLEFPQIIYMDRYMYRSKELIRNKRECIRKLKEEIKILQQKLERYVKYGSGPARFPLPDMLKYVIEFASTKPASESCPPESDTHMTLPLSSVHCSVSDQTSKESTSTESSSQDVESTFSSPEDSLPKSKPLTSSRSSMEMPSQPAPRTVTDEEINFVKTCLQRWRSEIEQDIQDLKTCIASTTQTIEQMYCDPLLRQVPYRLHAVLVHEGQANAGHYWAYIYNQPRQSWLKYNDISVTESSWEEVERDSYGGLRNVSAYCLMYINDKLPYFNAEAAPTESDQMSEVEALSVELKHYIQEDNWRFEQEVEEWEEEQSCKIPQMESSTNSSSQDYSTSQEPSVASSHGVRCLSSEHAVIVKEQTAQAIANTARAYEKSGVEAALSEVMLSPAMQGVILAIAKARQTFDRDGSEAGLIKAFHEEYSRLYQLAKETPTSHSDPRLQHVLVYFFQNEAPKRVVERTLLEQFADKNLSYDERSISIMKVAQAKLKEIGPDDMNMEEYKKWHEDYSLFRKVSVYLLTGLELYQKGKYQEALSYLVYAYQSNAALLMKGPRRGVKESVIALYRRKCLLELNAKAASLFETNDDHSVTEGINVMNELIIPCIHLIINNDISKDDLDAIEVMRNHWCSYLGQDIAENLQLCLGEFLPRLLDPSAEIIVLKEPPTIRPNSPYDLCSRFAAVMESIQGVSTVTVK
Procedure, shortened: as §1

Measured: log2 ratio of Biotin-Ahx-Ub-VS probe labelling

USP24, sequence (Q9UPU5 whole entry): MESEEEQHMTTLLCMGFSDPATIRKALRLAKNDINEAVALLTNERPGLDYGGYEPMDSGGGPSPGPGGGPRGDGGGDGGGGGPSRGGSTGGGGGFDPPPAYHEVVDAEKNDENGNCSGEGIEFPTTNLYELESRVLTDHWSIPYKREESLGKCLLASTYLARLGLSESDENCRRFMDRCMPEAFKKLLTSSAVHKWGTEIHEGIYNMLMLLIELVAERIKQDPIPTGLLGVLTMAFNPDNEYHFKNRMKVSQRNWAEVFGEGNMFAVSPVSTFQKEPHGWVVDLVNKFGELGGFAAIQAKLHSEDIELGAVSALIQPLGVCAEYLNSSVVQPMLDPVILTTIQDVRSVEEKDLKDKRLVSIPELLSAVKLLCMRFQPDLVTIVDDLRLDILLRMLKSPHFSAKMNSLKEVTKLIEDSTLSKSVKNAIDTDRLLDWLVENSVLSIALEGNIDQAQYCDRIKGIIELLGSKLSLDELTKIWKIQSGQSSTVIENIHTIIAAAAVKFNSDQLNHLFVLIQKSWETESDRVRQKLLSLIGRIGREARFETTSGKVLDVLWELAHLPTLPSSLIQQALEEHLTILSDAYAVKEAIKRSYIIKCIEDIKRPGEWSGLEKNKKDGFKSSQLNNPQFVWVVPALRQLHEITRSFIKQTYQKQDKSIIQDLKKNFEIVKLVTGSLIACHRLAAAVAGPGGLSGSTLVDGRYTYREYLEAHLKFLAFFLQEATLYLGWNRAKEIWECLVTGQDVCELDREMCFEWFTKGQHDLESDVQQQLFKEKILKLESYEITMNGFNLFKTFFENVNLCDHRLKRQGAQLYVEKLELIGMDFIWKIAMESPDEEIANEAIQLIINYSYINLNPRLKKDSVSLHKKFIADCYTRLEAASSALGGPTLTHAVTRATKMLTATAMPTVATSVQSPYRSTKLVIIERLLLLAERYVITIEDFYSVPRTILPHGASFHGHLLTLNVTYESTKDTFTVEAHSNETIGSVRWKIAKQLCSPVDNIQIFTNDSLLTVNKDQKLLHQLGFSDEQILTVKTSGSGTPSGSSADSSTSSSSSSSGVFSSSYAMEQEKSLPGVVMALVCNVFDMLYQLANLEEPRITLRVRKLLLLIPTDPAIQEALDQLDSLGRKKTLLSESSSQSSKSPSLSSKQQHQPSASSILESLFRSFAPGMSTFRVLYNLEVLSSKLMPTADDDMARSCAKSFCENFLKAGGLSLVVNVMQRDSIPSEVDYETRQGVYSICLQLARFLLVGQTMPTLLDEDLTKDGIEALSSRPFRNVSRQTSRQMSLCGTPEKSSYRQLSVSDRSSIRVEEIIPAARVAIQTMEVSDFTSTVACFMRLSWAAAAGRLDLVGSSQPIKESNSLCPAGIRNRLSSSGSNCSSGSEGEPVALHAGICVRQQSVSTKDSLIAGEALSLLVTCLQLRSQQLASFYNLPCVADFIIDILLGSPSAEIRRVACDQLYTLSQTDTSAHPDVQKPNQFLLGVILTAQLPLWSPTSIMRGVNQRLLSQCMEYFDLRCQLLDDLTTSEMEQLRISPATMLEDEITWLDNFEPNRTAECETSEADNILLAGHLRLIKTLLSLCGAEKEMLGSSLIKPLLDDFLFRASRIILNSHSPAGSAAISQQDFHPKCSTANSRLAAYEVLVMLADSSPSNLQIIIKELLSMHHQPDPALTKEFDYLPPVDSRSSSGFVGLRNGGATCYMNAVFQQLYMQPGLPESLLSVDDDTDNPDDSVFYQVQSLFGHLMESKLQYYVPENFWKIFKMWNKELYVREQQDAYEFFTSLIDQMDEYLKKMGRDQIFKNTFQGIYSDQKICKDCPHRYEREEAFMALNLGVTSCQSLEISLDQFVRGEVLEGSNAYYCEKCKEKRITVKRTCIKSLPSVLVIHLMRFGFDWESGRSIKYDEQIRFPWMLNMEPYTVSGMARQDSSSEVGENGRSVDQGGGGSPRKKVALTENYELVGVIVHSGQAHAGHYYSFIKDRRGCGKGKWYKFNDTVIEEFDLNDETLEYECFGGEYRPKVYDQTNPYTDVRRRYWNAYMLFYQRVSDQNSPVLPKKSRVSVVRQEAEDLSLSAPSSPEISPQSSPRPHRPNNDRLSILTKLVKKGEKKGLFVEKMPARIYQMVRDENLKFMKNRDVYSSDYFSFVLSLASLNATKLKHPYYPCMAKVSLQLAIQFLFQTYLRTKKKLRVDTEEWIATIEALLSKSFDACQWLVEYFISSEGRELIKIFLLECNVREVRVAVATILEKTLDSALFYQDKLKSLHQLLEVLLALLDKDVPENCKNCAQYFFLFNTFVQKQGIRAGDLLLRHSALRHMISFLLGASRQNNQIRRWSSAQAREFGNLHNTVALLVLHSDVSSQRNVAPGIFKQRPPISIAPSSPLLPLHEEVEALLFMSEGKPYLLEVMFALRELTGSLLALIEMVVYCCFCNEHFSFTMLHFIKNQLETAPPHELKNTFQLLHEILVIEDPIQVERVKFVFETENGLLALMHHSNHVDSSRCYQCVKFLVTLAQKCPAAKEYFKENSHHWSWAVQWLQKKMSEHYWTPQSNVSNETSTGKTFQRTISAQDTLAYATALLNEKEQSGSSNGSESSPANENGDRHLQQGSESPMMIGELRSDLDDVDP

O=C(CCl)Nc1ccc(F)cc1F
inactive: USP19 -0.101 | USP22 -0.241 | USP24 -0.312 | USP25 -0.265 | USP28 -0.838
